According to PubChem BioAssay AID1259240 (Keith Lab, Institute of Cancer Science, University of …, 2017):
Values without a mark were called inactive. Activity calls are given as the source filed them. No stated cut-off is given here; in the data, active means fold change mostly below about -2 (no sharp cut-off); inactive means mostly above about -1.8.

Assay: TERT promoter activity modulators, primary screen, cell-based, luciferase reporter, human (AID 1259240)
Conditions: A2780 TERT promoter luciferase reporter, 16 h; at 20 µM, fold versus average of vehicle-only wells

Row | Compound | fold change | outcome
1 | COc1cc(OC)c(-c2nc(-c3cccnc3)no2)cc1OC | 1.51 | 
2 | O=C(CCN1C(=O)c2ccccc2S1(=O)=O)Nc1cccc(Br)c1 | 1.01 | 
3 | CCCN(CCC)CCCNc1ccc2nncn2n1 | 1 | 
4 | CCOP(=O)(OCC)C(Nc1ccccn1)c1ccc(F)cc1 (stereo not given) | -1.13 | 
5 | O=c1cc(-c2cc(Br)cc3c2OCOC3)oc2ccccc12 | -1.26 | 
6 | c1coc(CSc2nc3ccccc3n3cnnc23)c1 | 1.16 | 
7 | Cc1ccc(C(C)C)cc1OCC(O)Cn1cnc2ccccc21 (stereo not given) | -1.17 | 
8 | C1=C(c2cccnc2)Nc2nc3ccccc3n2C1c1cccs1 (stereo not given) |  | inactive
9 | Brc1c(C[n+]2ccccc2)nc2ccccn12 | -1.91 | 
10 | CCCCNC(=O)c1ccc(CNc2c(NC3CCCC3)c(=O)c2=O)cc1 | 1.11 | 
11 | O=C(Cn1ncc2c3ccccc3n(Cc3cccc(Cl)c3)c2c1=O)NCc1cccnc1 | -1.25 | 
12 | Cn1c(=O)c2cc(S(=O)(=O)NCCC(=O)NC3CCCCCC3)ccc2n(C)c1=O | 1.3 | 
13 | NC(=O)c1c(NC(=O)c2csc3c2CCCC3)sc2c1CCCC2 | -1.89 | 
14 | CCCN(CCC)C(=O)Cn1c(=O)oc2cc(S(=O)(=O)N3CC(C)CC(C)C3)ccc21 (stereo not given) | 1.03 | 
15 | Cc1c(NC(=O)C2CC(c3ccc(F)cc3)=NO2)c(=O)n(-c2ccccc2)n1C (stereo not given) | 1.46 | 
16 | Cc1ccc(SCc2nc3sccn3c2Br)cc1 | -1.17 | 
17 | CCOc1csc2nc(C)cc(C)c12 | -1.22 | 
18 | CCCc1nnc(NC(=O)Nc2ccccc2Cl)s1 | -1.54 | 
19 | CCc1ccc2nc(Nc3nccc(C)n3)nc(C)c2c1 | 1.83 | 
20 | CN(C1=NS(=O)(=O)c2cc([N+](=O)[O-])ccc21)c1ccccc1 | -2.35 (active) | 

Row | Compound | fold change | outcome
21 | CCOC(=O)C1=C(CS(=O)(=O)c2ccc(Cl)cc2)NC(=O)NC1c1ccc(OCC)cc1 (stereo not given) | 1.7 | 
22 | Cn1c(Cc2ccccc2)nn(CN2CCC3(CC2)OCCO3)c1=S | -1.07 | 
23 | O=C(NC1CCCCC1)C(=O)c1c(-c2ccccc2)cc2ccccn12 | 1.24 | 
24 | CN(C)c1nc(C(=O)OCCO)nc(N(C)C)n1 | -3.45 (active) | 
25 | Cn1c2ccccc2c2c(C(=O)Nc3ccccc3F)cn(C3CCCC3)c(=O)c21 | -1.15 | 
26 | O=C(O)CSc1ncn(-c2ccccc2)n1 | -4.67 (active) | 
27 | CCOc1cc2c(cc1OCC)C(c1cc(OC)c(OC)c(OC)c1)CC(=O)N2 (stereo not given) | -1.02 | 
28 | O=C(NC1CCCCC1)C1CCCN(S(=O)(=O)c2cnc[nH]2)C1 (stereo not given) | -1.72 | 
29 | N#Cc1ccccc1Cn1c(=O)n(-c2ccc(CC(=O)NCc3ccco3)cc2)c(=O)c2sccc21 | -1.2 | 
30 | CCOCCCNc1nc2c(-c3ccccc3)nnn2c2ccccc12 | 1.12 | 
31 | c1ccc2c(c1)CCN2c1nnc(Cc2ccncc2)c2ccccc12 | -1.29 | 
32 | CN1C(=O)C(O)(CC(=O)c2ccccc2O)c2cc(Br)ccc21 (stereo not given) | 1.07 | 
33 | c1ccc(-c2nnc3ccc(N4CCC5(CC4)OCCO5)nn23)cc1 | 1.02 | 
34 | COC(=O)c1ccc(C2NC(=O)c3n[nH]c(C)c32)cc1 (stereo not given) | -1.08 | 
35 | Cc1c(C(=O)N2CCOCC2)sc2nc3n(c(=O)c12)N=C(c1ccc(Cl)cc1)CS3 | 1.21 | 
36 | CCc1cccc(Nc2nc3ccccc3n3cnnc23)c1 | -4.16 (active) | 
37 | O=C(CN1C(=O)COc2ccc(S(=O)(=O)N3CCCCCC3)cc21)N1CCC2(CC1)OCCO2 | -1.25 | 
38 | CC1(C)NC(=O)N(CC(O)COc2ccccc2)C1=O (stereo not given) | -1.3 | 
39 | Cc1cc(NC(=O)CSc2nnc(Cc3cc(=O)[nH]c(=O)[nH]3)n2-c2ccc(Cl)cc2)no1 | -1.22 | 
40 | O=c1[nH]c2ncccc2c(=O)n1CCc1c[nH]c2ccccc12 | -1.06 | 
